Laboratory results taken from PubChem BioAssay (EPA / NIEHS).
Activity calls are given as the source filed them. The calls were made as follows: active = hit-call score of the fitted dose curve at least 0.9, where 1 is the maximum; inactive = score below 0.9.

Target: CCAAT/enhancer-binding protein beta (Homo sapiens) (UniProt P17676)
Assay: ATG_C_EBP_CIS: Attagene CIS-FACTORIAL HepG2 Assay for human CCAAT/Enhancer Binding Protein (C/EBP) beta (AID 2282927)
Conditions: HepG2 Attagene cis-factorial transcription factor reporter; actives raise or lower the signal
How it was run: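 Following a 24 h incubation with test chemical, transfected HepG2 cells yielded RNA whose reporter transcripts were quantified by RT-PCR and fluorescent capillary electrophoresis, with DMSO serving as baseline for bidirectional fitting.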

Chain of CCAAT/enhancer-binding protein beta (Homo sapiens) (P17676 whole entry, looked up): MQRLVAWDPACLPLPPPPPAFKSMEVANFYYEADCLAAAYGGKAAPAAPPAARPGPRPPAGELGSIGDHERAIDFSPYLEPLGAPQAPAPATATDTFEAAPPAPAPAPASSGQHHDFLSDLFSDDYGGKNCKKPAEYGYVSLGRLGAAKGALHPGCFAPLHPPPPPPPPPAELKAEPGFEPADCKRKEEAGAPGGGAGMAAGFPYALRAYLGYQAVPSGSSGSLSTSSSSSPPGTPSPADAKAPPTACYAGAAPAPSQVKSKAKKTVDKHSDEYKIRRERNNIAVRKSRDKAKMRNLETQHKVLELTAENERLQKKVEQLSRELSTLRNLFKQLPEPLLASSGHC

| SMILES | outcome | AC50 |
| --- | --- | --- |
| O=C(NC(=O)c1c(F)cccc1F)Nc1cc(Cl)c(OC(F)(F)C(F)C(F)(F)F)cc1Cl (centres undefined) | inactive | – |
| Brc1c(Br)c(Br)c(Oc2c(Br)c(Br)c(Br)c(Br)c2Br)c(Br)c1Br | inactive | – |
| C[C@@H]1O[C@@H](O[C@H]2C[C@@H](O)[C@]3(CO)[C@H]4[C@H](O)C[C@]5(C)[C@@H](C6=CC(=O)OC6)CC[C@]5(O)[C@@H]4CC[C@]3(O)C2)[C@H](O)[C@H](O)[C@H]1O | – | 0.0716 µM (active) |
| C1CN2CCN1CC2 | inactive | – |
| O=c1[nH]c2ccccc2n1C1CCN(CCCC(c2ccc(F)cc2)c2ccc(F)cc2)CC1 | – | 5.75 µM (active) |
| CCOP(=S)(OCC)SCSc1cc(Cl)ccc1Cl | inactive | – |
| CN(C)c1ccc(N=O)cc1 | inactive | – |
| CC1CC(=O)O1 (centres undefined) | inactive | – |
| NC(=O)CCl | inactive | – |
| O=C(O)COc1cc(Cl)c(Cl)cc1Cl | inactive | – |
| CC(C)(C#N)N=NC(C)(C)C#N | inactive | – |
| Fc1cccc(Cl)c1CCl | inactive | – |
| C=C(C)C(=O)OCCCCOC(=O)C(=C)C | inactive | – |
| O=[N+]([O-])c1c2ccccc2cc2ccccc12 | inactive | – |
| CC(c1ccc(O)cc1)c1ccc(O)cc1 | inactive | – |
| CN(N=O)c1ccc([N+](=O)[O-])cc1 | inactive | – |
| c1cc[c]([Sb]([c]2ccccc2)[c]2ccccc2)cc1 | inactive | – |
| Brc1ccc(Br)cc1 | inactive | – |
| Nc1ccc(Br)cc1 | inactive | – |
| Oc1c(Br)cc(Br)cc1Br | inactive | – |

| SMILES | outcome | AC50 |
| --- | --- | --- |
| CC(C)(COCC1CO1)COCC1CO1 (centres undefined) | inactive | – |
| O=S(=O)(C(Cl)(Cl)Cl)C(Cl)(Cl)Cl | inactive | – |
| COC(F)(C(F)(F)C(F)(F)F)C(F)(C(F)(F)F)C(F)(F)F (centres undefined) | inactive | – |
| O=[N+]([O-])c1ccc(Nc2ccccc2)cc1 | inactive | – |
| CC(C)(C1CCC(O)CC1)C1CCC(O)CC1 (centres undefined) | inactive | – |
| Clc1cnc(Oc2ccc(Oc3ncc(Cl)cc3Cl)cc2)c(Cl)c1 | inactive | – |
| O=S(=O)(c1ccc(Cl)cc1)c1cc(Cl)c(Cl)cc1Cl | inactive | – |
| CCN(CCO)CCO | inactive | – |
| CC(C)[N+](=O)[O-] | inactive | – |
| CNC(=O)CSP(=O)(OC)OC | inactive | – |
| Cc1ccc(CCl)cc1 | inactive | – |
| CCCCOC(=O)COC(=O)c1ccccc1C(=O)OCCCC | inactive | – |
| CCCCC(CC)C(=O)Cl (centres undefined) | inactive | – |
| ClCc1ccccc1Cl | inactive | – |
| O=C/C(Cl)=C(/Cl)C(=O)O | inactive | – |
| O=C(CCl)Nc1ccccc1 | inactive | – |
| N#Cc1ccccc1Cl | inactive | – |
| C[N+](C)(C)Cc1ccccc1 | inactive | – |
| CCCCCCCCCCCCCCC(Br)C(=O)O (centres undefined) | – | 179 µM (active) |
